According to PubChem BioAssay (NCI):
About 83,000 compounds went through this panel and 20% of them were active in at least one assay; those are over-represented in the sample as a whole.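 For each line, cells grew in 96-well plates with the test compound present at a single concentration for 48 hours.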 Calls of active or inactive are those of the source.

Tested on: CAKI-1 renal
Experiment: NCI-60 one-dose screen, 48 h (100 = growth as untreated, 0 = no growth, -100 = all killed)
Details: 10 µM unless noted
Protocol: Growth inhibition of the CAKI-1 human tumor cell line is measured as a screen for anti-cancer activity. Cells are grown in 96 well plates and exposed to the test compound for 48 hours. Compounds are tested at a single concentration, which is 10^-5 M for most compounds. The reported endpoint is percent growth (GI% or GIPRCNT), where numbers from 0 - 100% represent growth inhibition, and numbers from -100% - 0 represent cell death. For example, a value of 40 represents 60% growth inhibition. A value of 0 means no net growth occurred over the course of the experiment. A value of -40 indicates 40% of cells at the beginning of the experiment died by the end of the experiment. A value of -100 means all cells are dead at the end of the experiment.
NCI-60 Human Tumor Cell Lines Screen was performed using the standard one-dose NCI protocol, which is described in more detail at https://dtp.cancer.gov/discovery_development/nci-60/default.htm.
Compounds with GIPRCNT values below 10 were considered active. Activity score was based on GIPRCNT using the following formula: […]
Score is 0 for GIPRCNT values of 100 or above, 50 for GIPRCNT values of 0, and 100 for GIPRCNT values of -100.

SMILES	growth
COC(=O)[C@@H](C[C@H](Cc1ccccc1)NC(=O)c1csc([C@@H](C[C@H](C(C)C)N(C)C(=O)[C@@H](NC(=O)[C@H]2CCCCN2C)C(C)C)OC(C)=O)n1)NC(=O)OCc1ccccc1	35.1% [9.5 µM] (inactive)
C/C(CC(C)(C)N1CC1)=N\NC(=O)Nc1cccc2ccccc12	28.9% (inactive)
COc1cc2ncnc(Nc3ccc(F)c(Cl)c3)c2cc1OCC(=O)N1CCN(C)CC1	44.1% (inactive)
O=C1C=C2C(=CCOC2O)O1 (stereo not given)	-13.2% (active)
c1ccc(CSC(c2ccccc2)c2ccccc2)cc1	96.7% (inactive)
Cc1ccc(Nc2nc3c(s2)C2=CC[C@@H]4[C@H](CC[C@]5(C)C(=O)CC[C@@H]45)[C@@]2(C)CC3)cc1	34.3% (inactive)
CCC1(C)CC(CCNCc2ccccc2O)(c2ccc(C)cc2)CCO1 (stereo not given)	106% (inactive)
C/C1=C/C(=O)O[C@@H]2C[C@@H](CC[C@H](C)/C=C\C=C\CC1)O[C@@](O)([C@@H]1CSC(=O)N1CO)C2	-48.3% (active)
O=[N+]([O-])c1cnc[nH]1	99% (inactive)
CN[C@]1(c2ccccc2Cl)CCCC[C@H]1NCCCN1CCN(C)CC1	87.3% (inactive)
COc1cc(C=Nc2cc(Cl)cc(Cl)c2)ccc1N(CCCl)CCCl	63.3% (inactive)
COc1cc2c(cc1OCCCCCn1c(-c3ccco3)nc3ccccc31)N=C[C@@H]1CCCN1C2=O	12% (inactive)
CC1=C(CNO)C2=C(C)C3(CC3)[C@@](C)(O)C(=O)C2=C1	-9.31% (active)
COC[C@@H]1C[C@@]2(C)[C@@H](CC[C@@H]3[C@@H]2CC[C@@]2(C)[C@H]3CC[C@]2(C)O)CC1=O	94.4% (inactive)
c1ccc(Nc2nc(-c3ccccc3)c[se]2)cc1	55.7% (inactive)
COC1OC(CO)C(O)C(O)[CH]1[Hg][O]C(C)=O (stereo not given)	101% (inactive)
CC(=O)Oc1ccccc1C(=O)NCCC[Se]C#N	0.654% (active)
COC(=O)[C@@H](C)C[C@H](Cc1ccccc1)NC(=O)c1nc([C@@H](C[C@H](C(C)C)N(C)C(=O)[C@@H](NC(=O)[C@H]2CC(=O)CCN2C)C(C)C)OC(C)=O)sc1C(C)C	34.6% (inactive)
COc1cc(NCCCN=C(N)N)c2ncccc2c1	97.9% (inactive)
O=C1CN=C(c2ccc(Cl)cc2)c2sccc2N1	97.9% (inactive)

SMILES	growth
COc1cc2c(cc1OCCCn1c(-c3ccccn3)nc3ccccc31)N=C[C@@H]1CCCN1C2=O	-6.53% (active)
Cc1ccc(C(=O)NCCCOc2ccc(N)cc2Cl)cc1S(=O)(=O)F	92.5% (inactive)
O=C(O)C1C(C(=O)O)C2(Cl)C(Cl)=C(Cl)C1(Cl)C2(Cl)Cl.[Hg] (stereo not given)	101% (inactive)
CC12CC(=O)C3(SC#N)C(CCC4=CC(=O)CCC43C)C1CCC2=O (stereo not given)	93.5% (inactive)
NC(CCl)CCl	99.3% (inactive)
Cc1cc(N(CCCl)CCCl)ccc1C=Nc1cccnc1	12.7% (inactive)
Cc1sc2c(c1C)C(c1ccc(Cl)cc1)=N[C@@H](CC(=O)OC(C)(C)C)c1nnc(C)n1-2	21.6% (inactive)
C1CCC2(CC1)OOCNCOO2	93.1% (inactive)
CCCCOc1ccc(C(N)Cc2ccccc2)cc1 (stereo not given)	84.1% (inactive)
C=C1[C@@H](C)[C@H]2[C@H](Cc3ccccc3)NC(=O)[C@]23[C@@H](O)/C=C/[C@@](C)(O)C(=O)[C@@H](C)C/C=C/[C@H]3[C@@H]1O	52.5% (inactive)
CC12CC=CCC1CCC1C2CCC2(C)C(c3ccc(=O)oc3)CCC12O (stereo not given)	-57% (active)
C#Cc1ccc2c(c1)C(c1ccccc1F)=NCC(=O)N2C	55.1% (inactive)
O=C1C2CC=CCC2C(=O)N1SC(Cl)(Cl)Cl (stereo not given)	72.8% (inactive)
CC1=C2[C@@H](CC1)[C@]1(C)O[C@@](C(C)C)(C[C@H]1O)[C@H]2OC(=O)C1CC1c1ccccc1 (stereo not given in full)	79.5% (inactive)
COC(=O)[C@@H](C)C[C@H](Cc1ccccc1)NC(=O)c1csc([C@@H](C[C@H](C(C)C)N(C)C(=O)[C@@H](NC(=O)[C@H]2CCCCN2C)c2ccc(F)cc2)OC(C)=O)n1	14% (inactive)
CCN(CC)CCOC(=O)C(OC(C)C)(c1ccccc1)c1ccccc1	87.2% (inactive)
Clc1cc(N2CC2)nc(N2CC2)n1	5.82% (active)
CCCCCCCCOC(=O)CCN1CC1	98.4% (inactive)
O=C([O][Hg][c]1ccccc1)c1ccccc1	-89.3% (active)
Nc1ccc(OCCNS(=O)(=O)c2cccc(S(=O)(=O)F)c2)c(Cl)c1	86.8% (inactive)
